The record followed here is PubChem BioAssay AID1259343 (VanderVen Lab, College of Veterinary Medicine, Cornell …, 2017).

The inhibition is the change of the read-out against control, counted positive when it falls.

SMILES strings stand for the structures. Hit rate of the full screen: of about 6,200 compounds, about 2,900 (47%) were called active. So high a share suggests a set chosen from earlier hits. Some of the results follow. Unmarked numbers belong to inactive results. No stated cut-off is given here; in the data, active means inhibition above about 50%; inactive means the rest.

A short description of the assay: Mycobacterium tuberculosis growth inhibition, primary screen (AID 1259343). The note with it: inhibition: at 10 µM, active compounds read high; outcome: 10 uM.
For `COc1cccc(-n2cc(CN(C)Cc3cccc4nonc34)cn2)c1`, the inhibition was 83.4% (active). In the case of `NC(=S)N=C1CCN(c2ccccc2)N1`, the inhibition was 93.8% (active). Turning to `COCCOc1ccc(CNS(=O)(=O)c2ccc(F)c(Cl)c2)cc1`, the inhibition is 30.9%. For `CC(=O)Nc1sc2c(c1-c1nc3ccccc3s1)CCN(C(C)C)C2`, the inhibition is 68.3% (active). For `N#CC(=Cc1ccc(Cl)cc1)c1nc(C2CC2)cs1`, the inhibition is 20.5%. As to `CC(C)n1nccc1-c1nnc(NC(=O)c2ccccc2)o1`, the inhibition is 100% (active). As for `CCCNC(=O)CSc1nc2ccccc2o1`, the inhibition is -21.7%.

`O=C(Cc1cccc(Cl)c1)N1CCOC(COc2ccc(F)cc2)C1` (stereo unspecified): the inhibition was 11.7%. For `CC(=O)Oc1ccc(CN2C(=O)C(CCc3ccccc3)ON=C2c2cnccn2)cc1` (stereo unspecified), the inhibition was 41.4%.

For the molecule `O=C(O)c1cc(-c2cccs2)nn1-c1ccc(Cl)c(Cl)c1`, the inhibition was 51.3% (active).

Take `S=c1[nH]nc(COc2ccc(Cl)cc2Cl)o1`: the inhibition is 79.7% (active). `O=c1[nH]nc(-c2ccccc2O)n1-c1ccc(Br)cc1`: the inhibition is -5.57%. For the molecule `COC(=O)C1CCN(C(=O)COc2ccc3ccccc3c2Br)CC1`, the inhibition was -1.48%. Next, `Cc1sc(NC(=O)c2ccc3c(c2)CC(C)N3S(C)(=O)=O)nc1-c1ccc(F)cc1` (stereo unspecified): 44.9%.

For `Brc1ccc(Sc2ncnc3sccc23)cc1`, the inhibition is 19.4%.

With `O=S(=O)(c1ccc(F)c(F)c1)N1CCN(c2ccc(O)cc2)CC1`, the inhibition was 56.7% (active). Take `O=C1NC(c2sc3ccccc3c2Cl)Nc2ccccc21` (stereo unspecified): the inhibition is 28.9%. For the molecule `CN(Cc1cccc(NC(=O)C(C)(C)C)c1)C(=O)C(F)(F)F`, the inhibition is 4.53%. Take `O=C(CCCc1cccs1)N1CCN(c2ccccc2O)CC1`: the inhibition was 13%. In the case of `Cc1[nH]n(-c2cccc(Cl)c2)c(=O)c1C=NCCc1ccccc1`, the inhibition is 72.9% (active). Regarding `COc1cccc2c1OC(c1ccccn1)N1N=C(c3ccccc3)CC21` (stereo unspecified), the inhibition was -22.4%. Next, `CCCCN(C)C(=O)c1ccc(Nc2nc(C(N)COCc3ccccc3)cs2)nc1` (stereo unspecified): 64.2% (active). For `C=CCn1c(SCC(=O)NC(=O)NC)nnc1-c1ccncc1`, the inhibition is -1.24%. The result for `O=C(C1=C2SC=C(c3ccc(Br)cc3)N2CC1)c1ccc2c(c1)OCO2` reads -40.9%; that for `Cc1cccc(-c2ccc(NC(=O)C3CCN(Cc4cnc(N(C)C)s4)CC3)cc2)c1`, 88.2% (active). Take `O=C(C1CCC1)N1CCC(CCc2ccc(-c3ccccc3)cc2)CC1`: the inhibition was 44.8%. Regarding `CN(Cc1ccc2nsnc2c1)Cc1nc(-c2ccc3c(c2)OCO3)no1`, the inhibition is 84.1% (active).

As to `O=C(NN=CC(Br)=Cc1ccccc1)c1cnccn1`, the inhibition is -13.9%.

In the case of `O=C1c2ccccc2S(=O)(=O)N1Cc1ccccc1Oc1ccccc1`, the inhibition is 8.36%. Turning to `CC(=O)c1cc(CN2CCCC(C(=O)Nc3ccc(-c4cscn4)cc3)C2)cs1` (stereo unspecified), the inhibition is 70.9% (active). With `CC(C)NC(=S)NN=Cc1cccs1`, the inhibition is 100% (active).

`CCOc1cccc(OCc2nc(-c3ccco3)oc2C)c1`: the inhibition is 75.2% (active). Take `COc1ccc(-c2cc3nc(C)cc(NC(C)c4ccccc4)n3n2)cc1OC` (stereo unspecified): the inhibition is 26.1%. `CCOc1ccc(-c2n[nH]c(=S)o2)cc1`: the inhibition was 48.7%.

On to `COc1ccc(C(C)NC(=O)c2ccco2)cc1F` (stereo unspecified), for which the inhibition is 15.9%.

Consider `CCc1c(C)nc(-n2nc(C)cc2NC(=O)c2ccco2)[nH]c1=O`, for which the inhibition is 100% (active). Next, `Cc1ccc(C2CC(c3cccc(F)c3)=NN2C(=O)CN2CCC(Cc3ccccc3)CC2)cc1` (stereo unspecified): 42.1%; `CCOc1ccccc1C(=O)Oc1ccc2ccc(O)cc2c1`: 40.6%. As to `O=C1c2cccc([N+](=O)[O-])c2C(=O)N1CNc1ccc(Cl)c(Cl)c1`, the inhibition was 45.5%. For `CCOC(=O)C(C#N)=CNc1nc2c(s1)CC(C)CC2` (stereo unspecified), the inhibition is 23.7%. With `Cc1ccc(C)c(Oc2cc(-n3ncc(Cl)c(Cl)c3=O)nc(C)n2)c1`, the inhibition was 101% (active). For `O=C(Nc1ccc2c(c1)CCC2)C1CCN(C(=O)OCC(F)(F)F)CC1`, the inhibition was 49.5%.

As for `Oc1ccccc1C1CC(c2ccc3c(c2)OCO3)=NC(c2cccc(F)c2)N1` (stereo unspecified), the inhibition was -19.4%. The result for `CN(CCO)CC(O)Cn1c2ccc(Br)cc2c2cc(Br)ccc21` (stereo unspecified) reads 69.2% (active). On to `O=C(O)C1Nc2ccc3ccccc3c2C2C=CCC12` (stereo unspecified), for which the inhibition is 16.2%. On to `Fc1c(F)c(F)c(NN=Cc2ccc3c(c2)OCO3)c(F)c1F`, for which the inhibition is 89.5% (active).

Regarding `Cc1cc(C)c(OCC(=O)NS(=O)(=O)c2c(C)noc2C)c(C)c1`, the inhibition was 44%. Regarding `O=C(NCc1ccoc1)N1CCN(Cc2ccc(Cl)s2)CC1`, the inhibition was 2.21%. Regarding `CCOc1ccc(OCCCOc2ccc(Cl)cc2)cc1`, the inhibition entry was “inactive”. As to `Cc1nc(C(F)(F)F)ccc1C(=O)NC1CC2CC1C1CCCC21` (stereo unspecified), the inhibition is 32.9%. Consider `N[C@@H](CO)C(=O)Nc1ccc(Cc2ccccc2)cc1`, for which the inhibition was 89.6% (active).

For the molecule `O=C(Nc1ccc(-c2ccco2)cc1)C1CCCN(C(=O)CCc2cccs2)C1` (stereo unspecified), the inhibition result was “inactive”. For `CCOc1ccccc1-n1nnc(C(=O)Nc2ccc(C(C)=O)cc2)c1C`, the inhibition is 70% (active).

With `COc1cccc(Nc2nc(C(N)COCc3ccccc3)cs2)n1` (stereo unspecified), the inhibition is 64.3% (active). With `Cc1cccc(OCc2ccc(C(N)=O)cc2)c1C`, the inhibition was 64.1% (active).

On to `O=C(c1scc2c1CCCC2)N1CCCC1`, for which the inhibition is 16.9%. For `O=[N+]([O-])c1cccc(-c2csc(Nc3ccc(Cl)cc3)n2)c1`, the inhibition was 88.3% (active). `CCC1CCCCN1S(=O)(=O)c1ccc(C(=O)Nc2nnc(CSC)o2)cc1` (stereo unspecified): the inhibition was 99.6% (active). The result for `O=C(C(Br)=CNc1ccc(Cl)c(Cl)c1)C(F)(F)F` reads 87% (active); that for `O=c1ccc(-c2ccc(F)cc2)nn1Cc1ccccc1F`, 33.9%; that for `CN(C)[C@@H]1C(=O)C(C(N)=O)=C(O)[C@@]2(O)C(=O)C3=C(O)c4c(O)cccc4[C@@](C)(O)[C@H]3C[C@@H]12`, 60.8% (active). Take `N#Cc1cccnc1N1CCC(CCc2ccc(O)cc2)CC1`: the inhibition is 93.1% (active).

For `CC(C)CN1C(=O)C(=Cc2c(N3CCN(CCO)CC3)nc3ccccn3c2=O)SC1=S`, the inhibition was 7.51%.

Take `Clc1ccc(C=NOCc2nnc(-c3ccccc3Br)o2)cc1Cl`: the inhibition was 50.2% (active). For the molecule `CCc1ccc(CN(C)Cc2nc(-c3cccc(Cl)c3)no2)nc1`, the inhibition was 24.1%. For `CC(C)Nc1ncccc1C(=O)NCCc1cccc(Cl)c1`, the inhibition was 15.2%. `CCOC(=O)c1c(N)sc(C(N)=O)c1C`: the inhibition was 84.7% (active). With `CC(=O)Oc1cccc2c1C(=O)c1c(OC(C)=O)cc(C(=O)O)cc1C2=O`, the inhibition was 77.5% (active). Turning to `O=C(NNc1ccccc1)C(O)C(O)C(=O)NNc1ccccc1` (stereo unspecified), the inhibition is 83.3% (active).

As for `CC(C)CCn1c(SCC(=O)NC(C)(C)C)nc2cc(Cl)ccc2c1=O`, the inhibition was 88.4% (active). Consider `Cc1cc(NCCN(C)C)n2nc(C(F)(F)F)c(-c3ccccc3)c2n1`, for which the inhibition is 45%.

Consider `COc1cccc(OC)c1OCCOc1ccc(Br)cc1Cl`, for which the inhibition was 82% (active). As to `S=C(NCC1CCCCC1)Nc1ccccc1Cl`, the inhibition is 89.6% (active).

Take `CC1(C)CC(=O)C(C(=O)Nc2sc3ccccc3c2Cl)C(=O)C1`: the inhibition was 98.3% (active). With `O=C(Nc1ccccc1OCCCc1ccccc1)c1ccccn1`, the inhibition was 22.6%. On to `COc1ccc(NC(=O)c2sc(=O)n(Cc3ccc(C)cc3)c2C)cc1OC`, for which the inhibition is 41.4%. `OCC1(Cc2cccc(Cl)c2)CCCN(Cc2nc(-c3ccc(F)cc3)cs2)C1` (stereo unspecified): the inhibition result is “inactive”. In the case of `O=c1ccc([N+](=O)[O-])ccc1Nc1ccccn1`, the inhibition is 82.3% (active). Take `CC(C)SCC(=O)Nc1cnc2ccccc2c1`: the inhibition is 92.9% (active). As to `Cc1nc(COc2ccc3c(-c4ccccc4F)noc3n2)cs1`, the inhibition is 62.8% (active). Turning to `COc1ccc(C(=O)Nc2nc(-c3ccccc3)cs2)cc1`, the inhibition was 22.9%.

Consider `Cc1oc(-c2cc3c(cc2Cl)OCO3)nc1CN1CCCC1c1ccc(F)cc1` (stereo unspecified), for which the inhibition is 19.7%. For `CC(C)=CCCC(C)(O)c1cc(C(N)=O)no1` (stereo unspecified), the inhibition was 32.2%. `Cc1ccc(OCC2CN(C(=O)COc3ccccc3C)CCO2)cc1` (stereo unspecified): the inhibition was 75.9% (active). As for `CC(C)=CCc1c(O)cc2occ(-c3ccc4c(c3)OCO4)c(=O)c2c1O`, the inhibition was 68.8% (active).

As to `CN(Cc1ccc2c(c1)OCCO2)Cc1cc(-c2ccccc2)no1`, the inhibition is 37.6%. The result for `O=[N+]([O-])c1c(Sc2nnnn2-c2ccccc2)nc2sccn12` reads 99.2% (active); that for `CC(C)Oc1ncccc1CNC(=O)N1CCc2ccccc21`, 28.7%; that for `CN(C)C(CNc1ccc(S(C)(=O)=O)cc1[N+](=O)[O-])c1ccco1` (stereo unspecified), -2.26%. Take `O=S(=O)(NC1CCCCCC1)c1ccc(Cl)cc1`: the inhibition was 76.5% (active). On to `O=C(O)c1cc(-c2ccc(F)cc2)nc2cc(-c3ccccc3)nn12`, for which the inhibition is 67.1% (active). The result for `NC(Cc1ccc(C(F)(F)F)cc1)c1csc(Nc2cc(Oc3ccccc3)ncn2)n1` (stereo unspecified) reads 59.6% (active).

Take `CN(Cc1nc(COc2ccccc2)no1)CC1(c2ccccc2)CC1(C)C` (stereo unspecified): the inhibition was 42.2%. Consider `c1ccc(CC[P+](c2ccccc2)(c2ccccc2)c2ccccc2)cc1`, for which the inhibition is 62.6% (active). For the molecule `OC(CN1CCc2ccccc2C1)Cn1c2c(c3ccccc31)CCCC2` (stereo unspecified), the inhibition was 66.7% (active). In the case of `O=C(Nc1cccc(-c2cccc(Cl)c2)c1)C1CCN(C(=O)C2CCOC2)CC1` (stereo unspecified), the inhibition was 71% (active).

Consider `c1ccc(CCc2nc(-c3ccncc3)no2)cc1`, for which the inhibition result was “inactive”. For `COc1ccc(C2C=C(c3ccccc3)Nc3nnnn32)cc1` (stereo unspecified), the inhibition was 78.5% (active). Turning to `CCc1nc2cc(NC(=O)CC3CCCCC3)ccc2o1`, the inhibition is 89.5% (active). As to `COC(=O)c1ccc(OC)c(CN2N=NC3C(=O)N(c4ccc(OC)c(Cl)c4)C(=O)C32)c1` (stereo unspecified), the inhibition was 55.6% (active).

As to `COc1ccccc1C(=O)Nc1ccc2c(c1)CN(Cc1c[nH]c3ccccc13)CC2`, the inhibition is 45.8%.

As for `O=C(Nc1cccc(O)c1)c1nn2c(C(F)(F)F)cc(-c3ccccc3)nc2c1Cl`, the inhibition was -37.9%. Consider `NCC(=O)Nc1ccc(-c2cccc3ccsc23)cc1F`, for which the inhibition was 7.93%. Consider `O=C1c2cccc3cccc(c23)C(=O)N1CCCCCc1n[nH]c(=S)o1`, for which the inhibition is 29.7%. Consider `O=C(C=Cc1cccs1)N1CCN(Cc2nc3ccccc3s2)CC1`, for which the inhibition was 67.3% (active).

Take `Cc1csc(C(C#N)C(=O)Nc2ccccc2)n1` (stereo unspecified): the inhibition was -32.9%.
